# Results as given in PubChem BioAssay (NCI).
# About 83,000 compounds went through this panel and 20% of them were active in at least one assay; those are over-represented in the sample as a whole.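 In brief: 96-well plates, 48 h treatment, single concentration, percent growth endpoint.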 A number with no mark means an inactive call. Activity calls are given as the source filed them. The calls were made as follows: active = growth percent below 10; inactive = the rest.
# Tests used:
# Assay in all cases: NCI-60 one-dose screen, 48 h (100 = growth as untreated, 0 = no growth, -100 = all killed)
# SK-MEL-2 melanoma = conditions: 10 µM unless noted
# EKVX NSCLC = conditions: 10 µM unless noted
# SN12C renal = conditions: 10 µM unless noted
# UO-31 renal = conditions: 10 µM unless noted
# TK-10 renal = conditions: 10 µM unless noted
# ACHN renal = conditions: 10 µM unless noted
# CAKI-1 renal = conditions: 10 µM unless noted
# HL-60(TB) leukemia = conditions: 10 µM unless noted
# CCRF-CEM leukemia = conditions: 10 µM unless noted
# A498 renal = conditions: 10 µM
SMILES,growth (SK-MEL-2 melanoma),growth (EKVX NSCLC),growth (SN12C renal),growth (UO-31 renal),growth (TK-10 renal),growth (ACHN renal),growth (CAKI-1 renal),growth (HL-60(TB) leukemia),growth (CCRF-CEM leukemia),growth (A498 renal) [%]
CCn1cnc2c(Nc3cccc(Cl)c3)nc(N[C@@H]3CCCC[C@@H]3N)nc21,-1.69% (active),11.8%,6.96% (active),-13.3% (active),13.5%,0.47% (active),25.1%,-51.6% (active),2.54% (active),–
CCC1CC(O)c2c(O)c3c(c(O)c2C1O)C(=O)c1cccc(O)c1C3=O (stereo not drawn) (tested in a mixture with another compound),-63% (active),-4.25% (active),0.851% (active),-32.9% (active),-13.7% (active),-18.1% (active),0.243% (active),-45.5% (active),-21.5% (active),–
CC(C)OC(=O)[C@H](C)NP(=O)(Oc1ccccc1)C1CCCN(O)C1=O (stereo partly drawn),94.1%,93.4%,99.2%,86.2%,99.5%,79.4%,104%,94.1%,91.3%,–
CCOP(=O)(Nc1ccc2c(c1)/C(=N/NC(N)=S)c1ccccc1-2)OCC,110%,92.9%,81.9%,91.8%,104%,89.9%,97.4%,–,85.6%,96.3
N#CC1C(C#N)C2CCC1C1C2N1c1ccccc1 (stereo not drawn),106%,97.5%,99.5%,72.3%,106%,97.4%,98.9%,91.7%,82.9%,–
CC(=O)O[C@H](C[C@H](C(C)C)N(C)C(=O)[C@@H](NC(=O)[C@H]1CCCCN1C)C(C)C)c1nc(C(=O)N[C@@H](Cc2ccccc2)C[C@H](C)C(=O)O)c(CCOCc2ccccc2)s1,2.3% (active),49%,9.77% (active),31.8%,31.3%,12.3%,24.4%,-29.3% (active),9.38% (active),–
Cc1cccc(N2CCN(C(C)C#N)CC2)c1 (stereo not drawn),104%,100%,103%,84%,119%,104%,95%,–,107%,–
CCOC(=O)[C@@H](C)C[C@H](Cc1ccccc1)NC(=O)c1csc([C@@H](C[C@H](C(C)C)N(C)C(=O)[C@@H](NC(=O)[C@H]2C[C@H](O)CCN2C)C(C)C)OC(C)=O)n1,16.8%,47.6%,20.6%,36.1%,38.4%,19.7%,30.9%,-27.1% (active),4.67% (active),–
O=C1CNC(c2ccccc2)c2cc(Cl)ccc2N1 (stereo not drawn),95.5%,104%,97.6%,80.4%,93.2%,109%,–,97.5%,94.2%,97.5
C/C(=C\c1ccn(-c2ccccc2N)n1)[C@@H]1C[C@@H]2O[C@]2(C)CCC[C@H](C)[C@H](O)[C@@H](C)C(=O)C(C)(C)[C@@H](O)CC(=O)O1,33.2%,44.8%,38%,41.5%,51.6%,46.3%,40.4%,–,19.6%,13
O=C(Nc1ccc([N+](=O)[O-])cc1)C(Cl)(Cl)Cl,102%,89.4%,95.3%,87.3%,113%,86.9%,83.3%,108%,101%,–
Clc1ccc2nnnn2n1,-12.1% (active),90%,51.2%,5.04% (active),37.5%,43%,–,-25.8% (active),19.6%,78.7
COc1ccc(NC([Se])=NC23CC4CC(CC(C4)C2)C3)cc1,-8.11% (active),-14.3% (active),4.39% (active),-27.3% (active),-40.9% (active),0.201% (active),-31% (active),-11.8% (active),5.94% (active),–
C[C@@]12CC=C3c4nc(Nc5cccc(O)c5)sc4CC[C@]3(C)[C@H]1CC[C@]1(C)C(=O)CC[C@@H]21,29.1%,71.4%,46.5%,22.2%,10.2%,5.12% (active),37.1%,46%,13%,–
COc1ccc(/C=C\c2cc(OC)c(OC)c(OC)c2)cc1OCC(=O)Nc1nc2ccc(F)cc2s1,68.8%,57.7%,42.4%,0.455% (active),17.5%,25%,16.9%,–,40.4%,29.5
CCCCCCCCCCCCNC(c1ccccc1)C(O)c1ccccc1 (stereo not drawn),92.8%,92.6%,68.5%,72%,98.8%,67.4%,–,66.8%,63.1%,116
CCOC(=O)[C@@H](C)C[C@H](Cc1ccccc1)NC(=O)c1csc([C@@H](C[C@H](C(C)C)N(C)C(=O)[C@@H](NC(=O)[C@H]2CCCCN2C)C(C)(C)CC)OC(C)=O)n1,2.19% (active),37.4%,9.13% (active),7.43% (active),29.3%,2.48% (active),19.8%,-33.4% (active),3.47% (active),–
COC(=O)[C@@H](C[C@H](Cc1ccccc1)NC(=O)c1csc([C@@H](C[C@H](C(C)C)N(C)C(=O)[C@@H](NC(=O)[C@H]2CCCCN2C)C(C)C)OC(C)=O)n1)NC(=O)OCc1ccccc1,-10.4% [9.5 µM] (active),51.5% [9.5 µM],15% [9.5 µM],27.3% [9.5 µM],45.2% [9.5 µM],16.4% [9.5 µM],35.1% [9.5 µM],-40.2% [9.5 µM] (active),6.42% [9.5 µM] (active),–
CC(=O)OC[C@]1(C)C=C2C(=O)[C@](C)(O)C3(CC3)C(C)=C2[C@H]1O,-55.1% (active),-13.7% (active),-5.94% (active),-47.3% (active),-15.3% (active),-12.4% (active),1.8% (active),-12.4% (active),14.6%,–
Cc1cc(N(CCCl)CCCl)ccc1C=Nc1ccccc1-c1ccccc1,115%,101%,54.8%,59.5%,88.2%,34.4%,27.6%,48.4%,54.2%,–
Brc1ccc2c(c1)c(-c1nc(-c3c[nH]c4ncccc34)cs1)cn2CCN1CCOCC1,80%,43.5%,71.5%,35.8%,74.1%,55.2%,–,71%,45.8%,88.7
Cn1cccc1C1CC(=O)N(CCC[Se]C#N)C1=O (stereo not drawn),-35.2% (active),-65.3% (active),-3.67% (active),-75.9% (active),-69.5% (active),-4.46% (active),-80.1% (active),-42.8% (active),13.8%,–
O=[N+]([O-])CC(c1ccccc1Cl)c1c(-c2ccccc2)[nH]c2ccccc12 (stereo not drawn),27.2%,40.6%,53.4%,45.1%,61.6%,39.7%,24.4%,6.94% (active),23.6%,–
Fc1ccc2c(c1)c(-c1nc(-c3c[nH]c4ncccc34)cs1)cn2CCCCN1CCCCC1,-76.7% (active),23.3%,-84.4% (active),-86.9% (active),-86.1% (active),-97.4% (active),–,-70% (active),-61.4% (active),63.2
COP(=S)(N1CC1)N1CC1,103%,106%,112%,84.3%,110%,103%,93.6%,106%,105%,–
CCOC(=O)N[C@H]1CCc2c(Br)c(OC)c(OC)c(OC)c2-c2ccc(SC)c(=O)cc21,43.5%,45.4%,24.3%,27.3%,42.1%,24.4%,3.95% (active),-39.9% (active),1.82% (active),–
